Screens as filed in PubChem BioAssay.
Cruzain noTriton: qHTS Assay for Promiscuous and Specific Inhibitors of Cruzain (without detergent); Cruzipain (Trypanosoma cruzi), P25779; purified cruzain, Z-FR-AMC fluorescence, no detergent; Potency, µM, inactives show max response, negative = inhibition, actives largely listed as inhibitors; 2.3% of 200,000 active; AID 1476, 2009;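 further: plate controls were enzyme without inhibitor for no effect and buffer without enzyme for full effect; nearly all actives have a fitted effect of over 40% in size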
Target sequence (P25779 123-467 limits assumed): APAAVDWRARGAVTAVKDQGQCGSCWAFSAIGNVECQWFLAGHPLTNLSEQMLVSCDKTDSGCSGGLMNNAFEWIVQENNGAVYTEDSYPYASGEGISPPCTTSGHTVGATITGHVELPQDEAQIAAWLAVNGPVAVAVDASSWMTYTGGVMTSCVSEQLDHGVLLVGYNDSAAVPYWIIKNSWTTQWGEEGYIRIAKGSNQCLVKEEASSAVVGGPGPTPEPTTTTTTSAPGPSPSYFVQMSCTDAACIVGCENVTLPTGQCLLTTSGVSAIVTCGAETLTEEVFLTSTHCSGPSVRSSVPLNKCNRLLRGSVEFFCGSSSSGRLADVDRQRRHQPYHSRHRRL
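Detergent-free condition (0.00005% Triton X-100) in acetate buffer pH 5.5 with DTT. 1.5 nM enzyme and compound were pre-mixed 15 min, then 2 uM Z-FR-AMC substrate added; reaction progress from fluorescence change between first and third reads (60 s).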
Cruzain Triton: qHTS Assay for Promiscuous and Specific Inhibitors of Cruzain (with detergent) | 0.43% of 200,000 active | Potency, µM, for the others: max response, negative = inhibition, hits mostly inhibitors | purified cruzain, Z-FR-AMC fluorescence, 0.01% Triton;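 further: plate controls were neutral wells for no effect and buffer without enzyme for full effect; nearly all actives have a fitted effect of over 40% in size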
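Cysteine protease activity tested under reducing, mildly acidic conditions (100 mM sodium acetate pH 5.5, 5 mM DTT) plus 0.01% Triton X-100. Cruzain 1.5 nM; substrate Z-FR-AMC 2 uM; 15 min compound preincubation at room temperature.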
The depositor's hits bear a star; ? = inconclusive. Sampled rows, rich in hits. Any-hit rate of the full collection: about 2.5%. The call rests on the fitted dose curve; in most records, active means well fitted curve in the direction sought with a large enough effect; inconclusive means small, poorly fitted or top-dose-only effect, or another doubt; inactive means no such curve, though single readings can be large; an effect the other way counts as inactive or inconclusive. Potency means the concentration at half of the fitted maximal effect.

SMILES	Cruzain noTriton	Cruzain Triton
CCOc1ccc(S(=O)(=O)NCCC(=O)OCN2C(=O)c3ccccc3C2=O)cc1	-7.9%	-7.3%
Cc1ccc2[nH]c(=O)c(CN(Cc3cccs3)Cc3nnnn3Cc3ccccc3)cc2c1	3.2%	-3.8%
COc1ccc(C)cc1NC(=O)Nc1ccccc1OCc1cc(=O)n2ccccc2n1	?	-8.2%
Cc1ccc(N2CCN(S(=O)(=O)c3ccc(Cl)c4ccccc34)CC2)c(C)c1	10µM*	-1.3%
Cc1ccc(OCC(=O)NCC(c2ccc(Cl)cc2)N2CCCCC2)cc1 (stereo unspecified)	11.6%	-1.6%
CCc1ccc(NC(=O)N2CCOc3ccc(Cl)cc32)cc1	-10.2%	-5.7%
CCN(C(=O)c1nn(-c2ccc(OC)c(Cl)c2)c(=O)c2c1c1ccccc1n2C)c1cc(OC)ccc1OC	-6.0%	-1.7%
COc1cccc(-n2cc(C(=O)Nc3cc(OC)c(OC)c(OC)c3)c3ccccc3c2=O)c1	-6.9%	-0.2%
CCOC(=O)Cc1csc(NC(=O)CSc2ncnc3c2cnn3-c2ccccc2Cl)n1	3.6%	-8.2%
O=C1C2CCCN2c2ccc(S(=O)(=O)N3CCOCC3)cc2N1Cc1cccc(C(F)(F)F)c1 (stereo unspecified)	8.5%	-3.7%
C=C(C(=O)OCC)C(=O)c1ccccc1	-5.0%	-1.0%
CSc1nsc(/C=C/Nc2cccc(Cl)c2)c1C#N	20µM*	-6.3%
CCC1CSC(Nc2ccc(C(=O)/C=C/c3ccc(Br)cc3)cc2)=N1 (stereo unspecified)	25.1µM*	-11.2%
COc1ccc(NS(=O)(=O)c2ccc3nc(COc4cccc5ccccc45)[nH]c3c2)cc1	31.6µM*	-2.4%
CCc1ccc(CNc2ccc(O)cc2)cc1	31.6µM*	-20.7%
CC1CCN(S(=O)(=O)c2cc(C(=O)Nc3ccc(Br)cc3F)n(C)c2)CC1	-17.3%	-6.9%
COc1ccc2c(Sc3ccccc3)c(C(=O)NCCCN3CCCCC3)[nH]c2c1	21.1%	-4.2%
CCCOc1ccc(CNC(=O)Cn2cc3c(n2)-c2c(oc(C(=O)N4CCOCC4)c2C)CC3)cc1	?	-7.1%
CC1CCc2nc(NC(=O)c3ccc(S(=O)(=O)N4CCCc5ccccc54)cc3)sc2C1 (stereo unspecified)	7.94µM*	-4.6%
Cc1cc2c(cc1S(=O)(=O)N(CCN(C)C)Cc1ccccc1)OCC(=O)N2	-2.9%	3.9%
CCc1ccc(NC(=O)CSc2nc3n[nH]c(C)c3c(=N)n2-c2cccc(OC)c2)cc1	12.6µM*	-12.2%
O=C(Nc1nc(-c2ccc(S(=O)(=O)N3CCCC3)cc2)cs1)C1COc2ccccc2O1 (stereo unspecified)	10µM*	1.5%
NCCc1c[nH]c2ccc(OC(=O)C(=O)O)cc12	7.6%	-1.8%
O=C(O)C[SH+]CC(=O)O.O=C(O)C[SH+]CC(=O)O.[Cu]	4.6%	3.8%
CCC(=O)N1CCc2cc(S(=O)(=O)CCC(=O)N3CCN(c4cccc(C)c4)C(C)C3)ccc21 (stereo unspecified)	?	-1.8%
SMILES	Cruzain noTriton	Cruzain Triton
COc1ccc(/C=C\c2onc(C)c2S(=O)(=O)N2CCC(C(=O)Nc3cccc(OC)c3)CC2)cc1	?	-0.9%
CCc1ccccc1N1CC(c2nc3ccccc3n2CCOc2ccc(Cl)c(C)c2)CC1=O (stereo unspecified)	-14.4%	-8.2%
COc1cc(OC)c2c(-c3cccc(-c4ccc(O)cc4)c3)cc(=O)oc2c1	?	0.2%
CCCC(=O)Nc1ccc(-c2ccc(NC(=O)CCC)cc2)cc1	12.6µM*	-0.7%
O=C(Nc1ccccc1)/C(=C/c1ccccc1)c1ccccc1	12.6µM*	-3.0%
COc1ccc(Nc2oc(-c3ccc(COc4cccc(C)c4)o3)nc2C#N)cc1	15.8µM*	-5.9%
O=C(/C=C/c1ccc(O)c(O)c1)OC1C[C@](O)(C(=O)O)C[C@@H](O)[C@H]1O (stereo partly specified)	-7.9%	-2.6%
COc1ccc(NC(=O)Cn2c(=O)n(Cc3ccco3)c(=O)c3sc4ccccc4c32)cc1Cl	25.1µM*	-13.3%
c1cc(-c2ccncc2)ccn1	-4.8%	0.9%
CC(=O)c1cccc(NC(=O)c2nc3ccccc3n(C)c2=O)c1	-3.1%	-5.0%
Oc1ccc(NCc2ccc(OCc3ccccc3)cc2)cc1	-14.9%	-16.2%
COc1ccc(/C=C2\SC(=S)N(NC(=O)c3csc4c3CCCC4)C2=O)cc1	7.94µM*	2.1%
O=C(Nc1nc2c(ccc3ccccc32)s1)c1ccco1	-20.0%	-12.0%
O=C(Nc1nc(-c2cccs2)cs1)c1ccc(S(=O)(=O)N2CCCC2)cc1	-16.9%	2.5%
O=C(O)CCCSc1ccccc1	0.6%	3.2%
COc1ccc(NC(=O)CSc2nc(O)cc(=O)n2C)cc1	15.8µM*	-25.0%
COc1cc(/C=N/N=C(/N)c2nonc2N)cc(Br)c1OCc1cccc(C)c1	-12.5%	3.6%
COc1cc2c(cc1NC(=O)COc1ccc(Cl)cc1)oc1ccccc12	-0.6%	-1.7%
COc1ccc(Cl)cc1NC(=O)CN1c2ccccc2S(=O)(=O)c2ccccc21	20µM*	-8.8%
COc1cccc(NC(=O)CSc2nc3n[nH]c(C)c3c(=N)n2-c2cccc(OC)c2)c1	?	-0.3%
Cc1ccc(S(=O)(=O)NCC(c2ccc(N(C)C)cc2)N2CCc3ccccc32)cc1C (stereo unspecified)	0.8%	-1.0%
Cc1cccc(CSc2cn(CC(=O)N3CCCC3)c3ccccc23)c1	?	-9.6%
Cc1ccc(-n2nc(CO)c(C(=O)NCCC(C)C)n2)cc1C	-13.6%	-3.1%
O=Cc1c(Sc2ccccc2)nc2ccccn2c1=O	0.9%	-9.5%
COC(=O)c1n[nH]c2ccccc12	13.9%	-3.4%
SMILES	Cruzain noTriton	Cruzain Triton
Cc1cc(C)c(-c2csc(Cc3nc(-c4cc5ccccc5oc4=O)cs3)n2)cc1C	10µM*	-1.8%
O=C(Nc1cccc(Cl)c1)c1cnc2sc(N3CCCC3)nn2c1=O	9.2%	-1.8%
COc1ccc(C2C(=O)N(C3CCCCCC3)CC(=O)N2Cc2ccc(C)cc2)cc1 (stereo unspecified)	1.9%	1.3%
CCCCNC(=O)c1c(-c2ccccc2)c(-c2ccccc2)nn(C)c1=O	5.6%	-1.4%
COc1cc(NC(=O)COc2ccc(Cl)cc2)ccc1-c1cc2ccccc2oc1=O	5.01µM*	-0.4%
CCCCOCCCNc1ncnc2c1[nH]c1ccccc12	-29.1%	?
Cc1ccc(C(CC(=O)Nc2cc(C)cc(C)c2)N2Cc3ccccc3C2=O)cc1 (stereo unspecified)	-6.8%	-6.2%
CCOc1ccc(N(C)S(=O)(=O)c2c(C(=O)N3CCC(C)CC3)c(C)n(C)c2C)cc1	?	-0.2%
CCOc1ccc(CNC(=O)CCn2c(=O)c3cccn3c3ccc(F)cc32)cc1	14.1%	-1.5%
O=C(Nc1ncc(Cc2cccc(Cl)c2)s1)C1CCCO1 (stereo unspecified)	-3.6%	-2.6%
CCOc1ccc(C2=C(C=C(C#N)C#N)C(c3ccccc3)c3ccccc3O2)cc1 (stereo unspecified)	10µM*	-4.2%
c1nc(N2CC2)c2cnn([C@@H]3CCCCO3)c2n1	-2.3%	-0.4%
COc1cccc(-c2nc3ccccc3c(=O)o2)c1	-9.5%	1.3%
